# Test results published in PubChem BioAssay.
# Results filed as inconclusive are left out. Active and inactive are the calls of the source.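 How the source made its calls, unless noted: active means efflux inhibition above 0.42, the validation set average plus 4 SD; inconclusive means no clear call, values can overlap the other calls; inactive means the rest.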
# Key:
# [1] = rapamycin-like changes in RPL19A-GFP expression – cell-based, S. cerevisiae, multiplex flow cytometry, primary screen (AID 1862; in the data active means percent of DMSO control GFP below about 86%;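 further: lower values mimic rapamycin by blocking the RPL19A rise seen in DMSO cells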); conditions: S. cerevisiae RPL19A-GFP strain, flow cytometry fluorescence, 3 h; at 10 µM; stronger effect = lower value
# [2] = TOR pathway GLN3 branch reporter MEP2-GFP changes – S. cerevisiae, multiplex flow cytometry, primary screen (AID 1867;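 active means GFP response, as percent of the DMSO control, above the screen-wide mean plus 3 SD, about 139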;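 further: median GFP channel fluorescence of barcode-gated MEP2-GFP cells measured by flow cytometry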); conditions: S. cerevisiae MEP2-GFP strain, 3 h, at 10 µM, stronger effect = higher value, 100% means same as DMSO wells
# [3] = TOR pathway RTG branch CIT2 reporter changes – S. cerevisiae, GFP fusion, multiplex flow cytometry, primary screen (AID 1870;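 active means percent response above a set limit, the screen-wide mean plus 3 SD, cut at about 130% in these data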;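 further: barcoded CIT2-GFP strain pooled with four other GFP strains with rapamycin as positive control; median GFP fluorescence per well over plate mean of DMSO wells so 100% = DMSO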); conditions: S. cerevisiae CIT2-GFP expression, 3 h, at 10 µM, stronger effect = higher value
# [4] = TOR pathway LAP4-GFP level changes – S. cerevisiae, multiplex flow cytometry, primary screen (AID 1873;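 active means GFP signal, as percent of the solvent control, above the screen mean plus 3 SD, about 149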); conditions: S. cerevisiae LAP4-GFP expression, 3 h, at 10 µM, stronger effect = higher value
# [5] = yeast AGP1-GFP level changes, GLN3 branch – cell-based, multiplex flow cytometry, S. cerevisiae, primary screen (AID 1887;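 active means GFP signal above the screen-wide mean plus 3 SD, that is over about 124.5% of the solvent control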;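 further: AGP1-GFP fusion strain of S. cerevisiae within a five-strain barcoded multiplex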); conditions: 3 h, at 10 µM, stronger effect = higher value
# [6] = reduced mouse 2C T cell binding to pMHC/ICAM-1 vesicles – MLPCN validation set, flow cytometry, LFA-1/ICAM-1 modulator project, pilot screen (AID 2523;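 active means response below a set limit, under 55% cells CD8-positive and vesicle-bound, and CD8 cells' 90th-percentile brightness under 279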;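 on vesicle binding response: mean PE anti-B7-1 fluorescence of CD8+ cells relative to row control; 100% = QL9-loaded vesicles with DMSO vehicle in the same plate row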); conditions: 2C mouse CD8+ T cells, at 7 µM, stronger effect = lower value; double positive events: measured here: CD8+/vesicle+ event percentage
# [7] = molecular target: Integrin beta-1 (Homo sapiens) + Integrin alpha-4 (Homo sapiens) (UniProt P13612+P05556); test: alpha4beta1 integrin LIBS antibody binding reduction – U937 cells, HUTS-21 mAb, flow cytometry, validation set, VLA-4 allosteric modulator project, pilot screen (AID 2674;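 active means inhibition above 50%, about 3 SD of the validation set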;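 further: antibody binding induced by the VLA-4 ligand LDV present at three times its Kd; 0% = LDV ligand with antibody and no compound and 100% = antibody without LDV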); conditions: HUTS-21 LIBS mAb binding, at 6.7 µM, stronger effect = higher value, binding induced by LDV ligand
# Integrin beta-1 (Homo sapiens) + Integrin alpha-4 (Homo sapiens), sequence (P05556 whole entry, looked up): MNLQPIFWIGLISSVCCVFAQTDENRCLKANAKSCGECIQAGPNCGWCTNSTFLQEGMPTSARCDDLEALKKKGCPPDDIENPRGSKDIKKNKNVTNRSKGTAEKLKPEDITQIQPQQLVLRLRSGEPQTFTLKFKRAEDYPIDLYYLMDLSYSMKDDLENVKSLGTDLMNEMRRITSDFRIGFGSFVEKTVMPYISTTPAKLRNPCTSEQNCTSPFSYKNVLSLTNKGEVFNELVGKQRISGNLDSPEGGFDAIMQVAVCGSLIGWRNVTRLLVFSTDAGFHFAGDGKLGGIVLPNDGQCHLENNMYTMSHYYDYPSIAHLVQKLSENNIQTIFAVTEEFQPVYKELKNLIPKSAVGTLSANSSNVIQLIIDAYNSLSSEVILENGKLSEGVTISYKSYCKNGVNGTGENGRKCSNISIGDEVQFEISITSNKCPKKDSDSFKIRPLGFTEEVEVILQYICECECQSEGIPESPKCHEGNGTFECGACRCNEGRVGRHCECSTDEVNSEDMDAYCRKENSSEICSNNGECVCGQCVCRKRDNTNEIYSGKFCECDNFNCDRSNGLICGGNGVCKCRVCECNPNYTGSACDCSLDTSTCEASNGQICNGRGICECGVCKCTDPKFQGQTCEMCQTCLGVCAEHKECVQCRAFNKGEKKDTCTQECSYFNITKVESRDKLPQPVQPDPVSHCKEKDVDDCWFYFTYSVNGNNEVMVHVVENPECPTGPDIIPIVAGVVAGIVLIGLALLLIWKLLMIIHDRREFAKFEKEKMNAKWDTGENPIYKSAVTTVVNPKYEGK
# Integrin beta-1 (Homo sapiens) + Integrin alpha-4 (Homo sapiens), sequence (P13612 whole entry, looked up): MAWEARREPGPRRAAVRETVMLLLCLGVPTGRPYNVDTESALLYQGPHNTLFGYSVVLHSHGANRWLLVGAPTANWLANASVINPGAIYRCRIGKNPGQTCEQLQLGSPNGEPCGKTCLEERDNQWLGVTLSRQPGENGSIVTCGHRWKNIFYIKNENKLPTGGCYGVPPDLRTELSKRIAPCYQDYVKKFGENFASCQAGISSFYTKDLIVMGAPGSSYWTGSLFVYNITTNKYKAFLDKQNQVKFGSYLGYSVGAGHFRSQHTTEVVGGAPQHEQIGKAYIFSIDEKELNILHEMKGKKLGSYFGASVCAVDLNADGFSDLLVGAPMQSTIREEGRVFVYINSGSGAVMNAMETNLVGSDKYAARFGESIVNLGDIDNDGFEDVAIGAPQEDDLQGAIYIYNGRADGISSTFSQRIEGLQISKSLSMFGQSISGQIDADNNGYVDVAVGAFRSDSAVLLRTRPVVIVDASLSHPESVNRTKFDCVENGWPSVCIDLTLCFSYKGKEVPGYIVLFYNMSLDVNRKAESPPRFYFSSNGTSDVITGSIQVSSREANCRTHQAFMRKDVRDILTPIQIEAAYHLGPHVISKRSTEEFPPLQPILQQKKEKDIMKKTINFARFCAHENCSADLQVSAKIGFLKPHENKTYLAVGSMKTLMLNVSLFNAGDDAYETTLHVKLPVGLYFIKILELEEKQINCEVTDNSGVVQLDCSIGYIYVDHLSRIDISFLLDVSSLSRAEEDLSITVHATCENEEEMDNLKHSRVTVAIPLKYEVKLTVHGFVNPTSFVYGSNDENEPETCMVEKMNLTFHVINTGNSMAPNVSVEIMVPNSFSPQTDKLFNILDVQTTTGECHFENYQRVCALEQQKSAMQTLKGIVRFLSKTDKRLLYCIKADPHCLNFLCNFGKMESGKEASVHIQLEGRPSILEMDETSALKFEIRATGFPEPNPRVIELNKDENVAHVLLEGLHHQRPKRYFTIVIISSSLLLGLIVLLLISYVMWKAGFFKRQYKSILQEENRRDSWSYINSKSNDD
# [8] = calorie-restriction mimetic ROS inhibitors, yeast – validation compound set, pilot screen (AID 2706;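 active means superoxide response below 65% of plate, a cut near 3 SD across the whole screen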;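 further: yeast exposed to compound for one week at 30 degrees C before staining; 100% = mean of all compound wells on the same plate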); conditions: S. cerevisiae aging, superoxide DHE fluorescence; at 10 µM; stronger effect = lower value
# [9] = molecular target: Beta-adrenergic receptor kinase 1 (Homo sapiens) (UniProt P25098); test: GRK2 binders displacing RNA aptamer, biochemical, validation, human GRK2, bead flow cytometry (AID 488806;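 active means aptamer binding inhibition above 30%, about 3 SD of noise from non-fluorescent compounds; inactive means inhibition at or below 30%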); conditions: bead-bound GRK2, FAM-aptamer displacement, at 10 µM, stronger effect = higher value
# Beta-adrenergic receptor kinase 1 (Homo sapiens), sequence (P25098 whole entry, looked up): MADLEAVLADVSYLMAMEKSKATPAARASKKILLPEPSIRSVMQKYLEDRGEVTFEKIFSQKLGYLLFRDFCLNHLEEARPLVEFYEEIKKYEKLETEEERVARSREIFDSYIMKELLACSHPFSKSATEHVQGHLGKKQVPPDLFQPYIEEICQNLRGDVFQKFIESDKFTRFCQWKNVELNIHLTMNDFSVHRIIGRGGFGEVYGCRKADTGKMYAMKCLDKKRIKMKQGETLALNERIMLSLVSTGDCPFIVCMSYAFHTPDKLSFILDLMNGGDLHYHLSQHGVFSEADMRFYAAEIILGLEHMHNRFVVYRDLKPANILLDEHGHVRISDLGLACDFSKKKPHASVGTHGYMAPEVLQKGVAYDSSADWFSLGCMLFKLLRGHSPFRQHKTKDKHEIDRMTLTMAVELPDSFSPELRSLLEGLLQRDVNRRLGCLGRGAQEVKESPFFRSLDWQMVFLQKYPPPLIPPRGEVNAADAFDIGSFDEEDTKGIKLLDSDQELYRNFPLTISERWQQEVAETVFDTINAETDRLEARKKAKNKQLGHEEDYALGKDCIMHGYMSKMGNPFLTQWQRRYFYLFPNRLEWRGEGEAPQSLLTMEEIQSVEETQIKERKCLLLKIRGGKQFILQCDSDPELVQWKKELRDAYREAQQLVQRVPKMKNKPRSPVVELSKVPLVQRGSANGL
# [10] = molecular target: Beta-2 adrenergic receptor (Homo sapiens) (UniProt P07550); test: agonist-induced loss of surface beta2AR – cell-based, FAP fluorogen, flow cytometry, validation set, pilot screen (AID 504459;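 active means percent response above 42, roughly 3 SD of non-fluorescent test compounds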;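 further: agonist-driven loss of surface beta2AR via internalization measured by FAP dye flow cytometry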); conditions: Am2.2-beta2AR cells, at 10 µM, stronger effect = higher value
# Beta-2 adrenergic receptor (Homo sapiens), sequence (P07550 whole entry, looked up): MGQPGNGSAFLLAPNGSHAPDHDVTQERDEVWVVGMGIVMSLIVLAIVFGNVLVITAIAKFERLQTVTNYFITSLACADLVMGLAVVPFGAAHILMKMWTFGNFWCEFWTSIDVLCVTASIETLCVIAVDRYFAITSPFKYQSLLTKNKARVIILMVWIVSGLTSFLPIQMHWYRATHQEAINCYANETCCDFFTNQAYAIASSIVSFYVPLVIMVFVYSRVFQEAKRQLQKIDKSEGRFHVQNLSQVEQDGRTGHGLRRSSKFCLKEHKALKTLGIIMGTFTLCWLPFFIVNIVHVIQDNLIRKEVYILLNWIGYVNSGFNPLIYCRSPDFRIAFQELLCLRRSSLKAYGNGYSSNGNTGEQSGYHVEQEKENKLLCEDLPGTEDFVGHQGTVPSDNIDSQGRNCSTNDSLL
# [11] = molecular target: AP-2 complex subunit beta (Homo sapiens) (UniProt P63010); test: beta-arrestin/AP2 interaction blockers – biochemical, validation set, GST-AP2 beads, flow cytometry, pilot screen (AID 504541;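 active means inhibition above 54%, about 3 SD of non-fluorescent compounds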;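 further: AP2 carries R879A mutation and is captured from E. coli lysate; bead-bound FITC arrestin peptide fluorescence measuring arrestin peptide binding to AP2; 0% = DMSO wells and 100% = excess unlabeled arrestin peptide control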); conditions: FITC arrestin peptide, at 10 µM, stronger effect = higher value, AP2 beta2 appendage fragment, R879A mutant
# AP-2 complex subunit beta (Homo sapiens), sequence (P63010 whole entry, looked up, the tested form may be a part, one chain of several): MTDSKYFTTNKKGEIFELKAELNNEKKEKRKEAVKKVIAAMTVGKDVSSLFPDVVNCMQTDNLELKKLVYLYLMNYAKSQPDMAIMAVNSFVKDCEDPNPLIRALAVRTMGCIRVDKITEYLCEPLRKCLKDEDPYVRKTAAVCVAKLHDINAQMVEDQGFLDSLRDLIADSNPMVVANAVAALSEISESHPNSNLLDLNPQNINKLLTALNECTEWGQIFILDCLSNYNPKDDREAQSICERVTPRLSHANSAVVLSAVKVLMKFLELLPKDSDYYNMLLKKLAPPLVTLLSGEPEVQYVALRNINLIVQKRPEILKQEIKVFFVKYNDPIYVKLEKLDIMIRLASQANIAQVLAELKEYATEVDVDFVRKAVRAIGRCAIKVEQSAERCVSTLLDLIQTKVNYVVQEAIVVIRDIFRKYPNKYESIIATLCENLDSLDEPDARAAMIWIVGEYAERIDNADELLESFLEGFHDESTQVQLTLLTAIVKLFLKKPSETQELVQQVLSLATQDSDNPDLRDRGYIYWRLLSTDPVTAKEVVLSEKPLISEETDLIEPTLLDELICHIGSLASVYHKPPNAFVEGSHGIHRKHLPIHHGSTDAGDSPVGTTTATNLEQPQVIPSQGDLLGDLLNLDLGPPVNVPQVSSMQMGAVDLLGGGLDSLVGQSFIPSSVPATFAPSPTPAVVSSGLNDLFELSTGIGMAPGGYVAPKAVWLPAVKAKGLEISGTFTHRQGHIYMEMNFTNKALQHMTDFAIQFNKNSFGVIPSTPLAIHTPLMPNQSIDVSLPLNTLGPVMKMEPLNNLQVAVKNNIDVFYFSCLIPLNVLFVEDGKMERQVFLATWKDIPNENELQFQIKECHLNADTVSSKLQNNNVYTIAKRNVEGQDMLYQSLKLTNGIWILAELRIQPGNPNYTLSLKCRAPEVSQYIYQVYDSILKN
# [12] = cytosolic pH regulators acting via V-ATPase – S. cerevisiae, pHLuorin, HTS validation (AID 504600; in the data active means response above about 15%;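 further: plate controls were DMSO for no effect and reference compound for full effect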); conditions: V-ATPase proton transport, at 10 µM, stronger effect = higher value
# [13] = test system: anti-desmoglein-3 scFv antibody binding to human DSG3; test: blockers of pathogenic pemphigus antibody–desmoglein-3 binding – biochemical, validation compound set, bead-based, flow cytometry, pilot screen (AID 588368;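 active means binding below the plate cutoff, the plate median minus 3 SD, with a reading above zero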;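 further: signal is the median channel fluorescence of bead-bound GFP antibody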); conditions: Protein G beads, DSG3-Fc, scFv-GFP binding, at 10 µM, stronger effect = lower value
# [14] = Nile Red efflux blockade in pump-expressing yeast – validation compound set, multiplex, phenotypic, pilot screen (AID 588506);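 further: Nile Red retained in cells so higher fluorescence means more efflux inhibition; 0 = negative control wells and 1 = enniatin B 25 µM full block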; conditions: S. cerevisiae pump-expressing triplex, Nile Red efflux flow cytometry; at 10 µM; stronger effect = higher value; the pumps come from Candida albicans
# [15] = molecular target: ATP-binding cassette sub-family B member 6 (Homo sapiens) (UniProt Q9NP58); test: blockers of ABCB6-driven porphyrin uptake – K562-ABCB6 cells, flow cytometry, validation set, pilot screen (AID 588550;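 active means inhibition above the screen-wide mean plus 3 SD, about 51%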;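 further: 0% = DMSO wells and 100% = benzethonium chloride 70 µM positive control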); conditions: K562-ABCB6 porphyrin accumulation, 1 h, at 10 µM, stronger effect = higher value
# ATP-binding cassette sub-family B member 6 (Homo sapiens), sequence (Q9NP58 whole entry, looked up): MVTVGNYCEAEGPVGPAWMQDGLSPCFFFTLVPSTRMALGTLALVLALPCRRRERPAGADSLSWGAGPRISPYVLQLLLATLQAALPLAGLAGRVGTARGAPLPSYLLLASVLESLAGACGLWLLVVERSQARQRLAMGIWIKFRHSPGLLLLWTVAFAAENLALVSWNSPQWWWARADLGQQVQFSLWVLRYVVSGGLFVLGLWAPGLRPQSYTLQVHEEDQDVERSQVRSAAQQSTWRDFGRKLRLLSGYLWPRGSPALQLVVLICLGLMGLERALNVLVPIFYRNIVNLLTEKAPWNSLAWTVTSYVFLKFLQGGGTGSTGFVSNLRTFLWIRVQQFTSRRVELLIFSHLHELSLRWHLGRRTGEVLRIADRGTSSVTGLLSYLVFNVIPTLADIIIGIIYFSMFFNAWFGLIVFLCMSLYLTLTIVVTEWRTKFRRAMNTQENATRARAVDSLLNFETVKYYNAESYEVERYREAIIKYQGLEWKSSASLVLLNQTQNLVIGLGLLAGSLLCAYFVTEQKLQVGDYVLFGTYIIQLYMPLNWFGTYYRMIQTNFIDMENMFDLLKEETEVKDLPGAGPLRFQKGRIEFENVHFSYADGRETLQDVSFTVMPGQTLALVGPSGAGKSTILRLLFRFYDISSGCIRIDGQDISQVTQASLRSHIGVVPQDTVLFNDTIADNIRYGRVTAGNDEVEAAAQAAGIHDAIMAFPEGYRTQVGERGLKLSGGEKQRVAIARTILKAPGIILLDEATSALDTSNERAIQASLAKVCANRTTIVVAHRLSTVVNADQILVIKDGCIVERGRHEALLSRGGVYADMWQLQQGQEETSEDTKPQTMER
# [16] = AML differentiation inducers, ER-HoxA9 marrow cells – cell-based, GFP/MAC1 double positive, flow cytometry, validation set, primary screen (AID 588685;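 active means differentiation response of at least 50%, scaled between solvent and reference control, from cells with both markers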;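 further: compound exposure lasts four days before antibody staining and flow analysis; 0% = DMSO wells and 100% = 5 µM fulvestrant positive control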); conditions: stronger effect = higher value, normalized: vehicle 0, fulvestrant 100
Compound,percent of DMSO control GFP [1],GFP response vs DMSO [2],percent response of DMSO control [3],GFP response vs DMSO [4],"GFP response, % of DMSO [5]",double positive events [6],vesicle binding response [6],inhibition [7],superoxide response (% of plate) [8],aptamer binding inhibition [9],response [10],inhibition [11],response [12],binding (% of control) [13],efflux inhibition (fraction of control) [14],inhibition [15],differentiation response [16]
COc1ccc(NC(=O)CC2C(=O)N(C)C(=S)N2Cc2ccncc2)cc1 (stereo unspecified),88% (inactive),123% (inactive),97.9% (inactive),75.4% (inactive),88.2% (inactive),54.8%,194% (inactive),5.49% (inactive),105% (inactive),0% (inactive),-1.13% (inactive),0.05% (inactive),-1.16% (inactive),100% (inactive),0.01 (inactive),8% (inactive),1.64% (inactive)
O=C(NC(=S)N1CCCCC1)c1cccnc1,102% (inactive),95.1% (inactive),97.8% (inactive),108% (inactive),99.4% (inactive),60.8%,95.6% (inactive),11% (inactive),89.9% (inactive),-3% (inactive),-0.16% (inactive),-15.4% (inactive),-2.13% (inactive),93.3% (inactive),-0.07 (inactive),-15% (inactive),21.8% (inactive)
COc1ccc(NC(=O)Nc2ccc(C(C)C)cc2)cc1,104% (inactive),103% (inactive),101% (inactive),95.9% (inactive),88.6% (inactive),56.2%,126% (inactive),20.4% (inactive),98.7% (inactive),7% (inactive),2.17% (inactive),-5.4% (inactive),-1.78% (inactive),97.3% (inactive),0.03 (inactive),-11% (inactive),2.74% (inactive)
C=C(C)[C@@H]1CC=C(CN2CCC(N3CCC(C(=O)N4CCCC4)CC3)CC2)CC1,105% (inactive),91.9% (inactive),120% (inactive),92% (inactive),101% (inactive),60.1%,292% (inactive),1.62% (inactive),92.9% (inactive),-18% (inactive),-3.2% (inactive),-12.5% (inactive),1.83% (inactive),130% (inactive),0.08 (inactive),-18% (inactive),6.11% (inactive)
Cn1c(=S)n(C)c2ccccc21,99.2% (inactive),104% (inactive),94.4% (inactive),110% (inactive),104% (inactive),61.4%,264% (inactive),16.8% (inactive),104% (inactive),3% (inactive),25.9% (inactive),0.89% (inactive),-1.79% (inactive),105% (inactive),0.08 (inactive),7% (inactive),-4% (inactive)
O=C(Oc1ccccc1)Oc1ccc2c(c1)oc(=O)c1ccccc12,96.3% (inactive),126% (inactive),106% (inactive),90.2% (inactive),102% (inactive),60.1%,230% (inactive),-6.15% (inactive),78.2% (inactive),2% (inactive),4.41% (inactive),4.7% (inactive),0.05% (inactive),94.7% (inactive),0.34 (inactive),4% (inactive),8.19% (inactive)
CN(C)c1ccc(C(CN)c2c[nH]c3ccccc23)cc1 (stereo unspecified),106% (inactive),109% (inactive),104% (inactive),108% (inactive),107% (inactive),61.4%,112% (inactive),9.63% (inactive),99.4% (inactive),-10% (inactive),4.69% (inactive),33.6% (inactive),-9.67% (inactive),102% (inactive),0.09 (inactive),-9% (inactive),-16.3% (inactive)
COc1ccc(CC(=O)Nc2cccc(C(=O)Nc3ccccc3C(=O)O)c2)cc1OC,103% (inactive),102% (inactive),96.4% (inactive),103% (inactive),108% (inactive),61.5%,181% (inactive),6.55% (inactive),108% (inactive),6% (inactive),-21.7% (inactive),-0.19% (inactive),2.28% (inactive),99.7% (inactive),0 (inactive),8% (inactive),26.5% (inactive)
OCCN(Cc1nc(-c2ccc3c(c2)OCO3)no1)Cc1cccs1,97.6% (inactive),102% (inactive),91.3% (inactive),109% (inactive),89.4% (inactive),65.7%,118% (inactive),9.63% (inactive),88.2% (inactive),1% (inactive),23.6% (inactive),-7.29% (inactive),-1.85% (inactive),109% (inactive),-0.28 (inactive),6% (inactive),15.9% (inactive)
CC(=O)OC1c2c(ccc3ccc(=O)oc23)OC(C)(C)C1OC(=O)CC(C)C (stereo unspecified),103% (inactive),99.3% (inactive),104% (inactive),98% (inactive),94.2% (inactive),64.2%,1500% (inactive),19.3% (inactive),90.3% (inactive),3% (inactive),-25.3% (inactive),1.97% (inactive),-1.96% (inactive),100% (inactive),0.24 (inactive),15% (inactive),-3.67% (inactive)
COc1ccc(OC)c(S(=O)(=O)N2CCCc3ccccc32)c1,101% (inactive),104% (inactive),91.3% (inactive),126% (inactive),105% (inactive),58.6%,124% (inactive),15% (inactive),97.2% (inactive),5% (inactive),2.04% (inactive),2.15% (inactive),-1.7% (inactive),105% (inactive),0.18 (inactive),24% (inactive),-8.96% (inactive)
COc1cc(NC(=S)NN2CCN(C)CC2)cc(OC)c1OC,105% (inactive),108% (inactive),116% (inactive),92% (inactive),106% (inactive),62.3%,240% (inactive),7.85% (inactive),91.4% (inactive),3% (inactive),-10.5% (inactive),-10.5% (inactive),2.58% (inactive),105% (inactive),-0.04 (inactive),13% (inactive),5.13% (inactive)
NC(=O)N1c2ccccc2CC(=O)c2ccccc21,103% (inactive),102% (inactive),102% (inactive),92.6% (inactive),102% (inactive),64.1%,200% (inactive),6.95% (inactive),106% (inactive),2% (inactive),0.79% (inactive),-3.95% (inactive),-2.65% (inactive),97.3% (inactive),-0.14 (inactive),2% (inactive),-6.03% (inactive)
CN(C)CCC(c1ccccc1)c1ccccn1 (stereo unspecified),97.2% (inactive),130% (inactive),97.9% (inactive),83.6% (inactive),86.1% (inactive),64.9%,139% (inactive),14.2% (inactive),93.1% (inactive),3% (inactive),-2.11% (inactive),-9.57% (inactive),-0.43% (inactive),97.8% (inactive),-0.35 (inactive),12% (inactive),8.19% (inactive)
CC12CCCCN1CCCc1c2[nH]c2ccccc12 (stereo unspecified),99.6% (inactive),105% (inactive),115% (inactive),82.8% (inactive),99.5% (inactive),61.3%,149% (inactive),-22.2% (inactive),99.9% (inactive),-6% (inactive),8.33% (inactive),3.51% (inactive),0.15% (inactive),112% (inactive),-0.2 (inactive),-49% (inactive),11% (inactive)
Cc1nc(-c2coc3c(CN(C)C)c(O)ccc3c2=O)cs1,92.6% (inactive),131% (inactive),104% (inactive),85.8% (inactive),88% (inactive),61.6%,143% (inactive),-26.5% (inactive),98.6% (inactive),6% (inactive),4.53% (inactive),2.27% (inactive),-0.21% (inactive),105% (inactive),-0.46 (inactive),11% (inactive),-1.64% (inactive)
COc1cccc(N2C(=O)CC(c3c[nH]c4ccccc34)C2=O)c1 (stereo unspecified),108% (inactive),103% (inactive),110% (inactive),106% (inactive),97.1% (inactive),61.9%,159% (inactive),-42.6% (inactive),95.3% (inactive),1% (inactive),12% (inactive),10% (inactive),-0.64% (inactive),105% (inactive),0 (inactive),-26% (inactive),-13.3% (inactive)
COc1ccc(C(=O)Nc2ncc3c(n2)CC(C)CC3=O)cc1 (stereo unspecified),98% (inactive),105% (inactive),105% (inactive),110% (inactive),104% (inactive),48.3%,83.7% (inactive),-12.7% (inactive),99.5% (inactive),-2% (inactive),2.81% (inactive),61.9% (active),-6.31% (inactive),95.3% (inactive),0.01 (inactive),15% (inactive),-7.2% (inactive)
